This passage reports binding signal results from article PMC7862700, “An all-to-all approach to the identification of sequence-specific readers for epigenetic DNA modifications on cytosine”.

Test in all cases: DAPPL (digital affinity profiling via proximity ligation, sequencing); 10 mM Tris-HCl pH 7.5, 50 mM NaCl, 1 mM DTT, 4% glycerol, room temperature, 30 min; GST-TFs on glutathione beads, 16-mer random dsDNA library, 0.1% formaldehyde crosslink after washing; high values mean tight binding
Holding throughout (conditions): protein: recombinant; tags: N-terminal GST; dsDNA, one strand shown

One experiment concerns the target T1, FLI1 (Homo sapiens, UniProt Q01543 1-452).
T1 sequence: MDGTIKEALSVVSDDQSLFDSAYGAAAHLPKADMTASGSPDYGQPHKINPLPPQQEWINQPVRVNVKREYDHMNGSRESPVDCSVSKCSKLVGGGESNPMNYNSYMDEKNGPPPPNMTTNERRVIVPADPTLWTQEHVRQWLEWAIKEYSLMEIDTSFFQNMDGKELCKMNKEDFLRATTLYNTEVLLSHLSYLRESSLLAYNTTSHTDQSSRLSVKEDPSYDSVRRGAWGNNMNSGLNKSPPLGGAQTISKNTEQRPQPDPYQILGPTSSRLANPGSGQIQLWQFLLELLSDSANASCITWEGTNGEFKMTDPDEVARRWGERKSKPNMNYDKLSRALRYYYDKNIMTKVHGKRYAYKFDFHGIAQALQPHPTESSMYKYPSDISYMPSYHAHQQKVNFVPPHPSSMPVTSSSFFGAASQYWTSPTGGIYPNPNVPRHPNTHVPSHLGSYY
Put shortly: (§1)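 Human transcription factors carrying a GST fusion were produced in yeast, bound to glutathione beads, tagged with DNA barcodes and pooled together with a tag-only sample. Each pool was held with 200 nmole of a random double-stranded 16-mer DNA library in Tris/NaCl/DTT/glycerol buffer for 30 min at room temperature, then washed, crosslinked in 0.1% formaldehyde, proximity-ligated with BsaI/T4 ligase (1 h, 37 °C), PCR-amplified and sequenced on an Illumina NextSeq500. Binding signal is the read frequency of each hexamer for a given factor divided by its frequency in the tag-only sample.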

The target of the next experiment is T2, ELK1 (Homo sapiens, UniProt P19419 1-428).
T2 sequence: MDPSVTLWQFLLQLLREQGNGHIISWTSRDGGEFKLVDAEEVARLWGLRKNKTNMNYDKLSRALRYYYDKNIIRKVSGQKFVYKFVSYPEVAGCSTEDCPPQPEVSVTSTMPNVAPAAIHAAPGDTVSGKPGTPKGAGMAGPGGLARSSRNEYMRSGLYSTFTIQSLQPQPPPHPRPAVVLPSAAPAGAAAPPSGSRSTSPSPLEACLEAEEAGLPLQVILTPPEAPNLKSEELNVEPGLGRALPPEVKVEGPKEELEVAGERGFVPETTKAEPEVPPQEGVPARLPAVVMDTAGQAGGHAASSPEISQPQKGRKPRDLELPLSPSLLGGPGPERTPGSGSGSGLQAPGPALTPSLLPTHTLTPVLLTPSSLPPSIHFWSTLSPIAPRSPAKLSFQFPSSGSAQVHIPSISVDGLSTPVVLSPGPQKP
The essentials:
as §1

The next experiment concerns the target T3, GABPA (Homo sapiens, UniProt Q06546 1-454).
T3 sequence: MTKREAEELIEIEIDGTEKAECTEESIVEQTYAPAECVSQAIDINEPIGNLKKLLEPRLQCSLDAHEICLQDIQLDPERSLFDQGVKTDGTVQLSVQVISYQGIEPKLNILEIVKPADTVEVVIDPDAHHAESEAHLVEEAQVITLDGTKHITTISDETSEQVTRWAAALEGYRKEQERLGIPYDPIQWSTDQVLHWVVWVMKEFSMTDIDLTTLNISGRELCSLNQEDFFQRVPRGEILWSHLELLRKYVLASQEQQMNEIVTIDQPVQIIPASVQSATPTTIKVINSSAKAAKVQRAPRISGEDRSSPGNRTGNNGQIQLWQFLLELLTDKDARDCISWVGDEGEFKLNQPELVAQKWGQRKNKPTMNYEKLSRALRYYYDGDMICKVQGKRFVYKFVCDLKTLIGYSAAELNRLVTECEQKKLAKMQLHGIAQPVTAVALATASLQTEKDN
Put shortly:
as §1

The next experiment deals with T4, ERG (Homo sapiens, UniProt P11308 1-479).
T4 sequence: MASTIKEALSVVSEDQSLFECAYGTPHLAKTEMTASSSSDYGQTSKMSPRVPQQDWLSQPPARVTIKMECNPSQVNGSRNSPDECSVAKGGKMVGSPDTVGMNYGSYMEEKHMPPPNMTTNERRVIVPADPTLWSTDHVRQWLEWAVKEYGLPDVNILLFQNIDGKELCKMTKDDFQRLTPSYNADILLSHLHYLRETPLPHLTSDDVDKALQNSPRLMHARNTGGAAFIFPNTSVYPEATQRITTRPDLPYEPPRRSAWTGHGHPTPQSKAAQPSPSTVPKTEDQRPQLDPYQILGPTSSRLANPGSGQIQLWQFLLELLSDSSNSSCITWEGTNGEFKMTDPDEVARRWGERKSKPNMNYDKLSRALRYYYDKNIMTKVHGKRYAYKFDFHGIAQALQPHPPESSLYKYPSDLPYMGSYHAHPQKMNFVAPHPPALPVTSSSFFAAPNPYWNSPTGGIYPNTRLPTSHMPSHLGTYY
The essentials: as §1

A further experiment deals with ELF1 (Homo sapiens, UniProt P32519 1-619). The essentials: as §1
Chain of ELF1 (P32519 whole entry): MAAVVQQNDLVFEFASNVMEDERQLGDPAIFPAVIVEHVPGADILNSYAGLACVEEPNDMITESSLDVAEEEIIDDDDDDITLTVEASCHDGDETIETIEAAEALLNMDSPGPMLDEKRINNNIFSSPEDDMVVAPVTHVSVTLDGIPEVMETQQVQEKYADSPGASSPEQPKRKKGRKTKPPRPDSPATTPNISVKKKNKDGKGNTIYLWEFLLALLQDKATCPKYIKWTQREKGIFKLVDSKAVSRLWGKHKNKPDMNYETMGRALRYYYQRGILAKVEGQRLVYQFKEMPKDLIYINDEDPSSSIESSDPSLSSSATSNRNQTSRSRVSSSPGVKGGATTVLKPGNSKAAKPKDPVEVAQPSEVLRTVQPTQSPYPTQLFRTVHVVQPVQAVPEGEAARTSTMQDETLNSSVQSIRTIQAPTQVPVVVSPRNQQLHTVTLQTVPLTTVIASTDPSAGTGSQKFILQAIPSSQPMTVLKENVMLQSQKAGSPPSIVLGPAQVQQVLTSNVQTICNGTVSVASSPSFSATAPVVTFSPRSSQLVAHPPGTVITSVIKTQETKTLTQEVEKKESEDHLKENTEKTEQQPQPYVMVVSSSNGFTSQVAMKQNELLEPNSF
In a further experiment the target is T5, EHF (Homo sapiens, UniProt Q9NZC4 1-300).
T5 sequence: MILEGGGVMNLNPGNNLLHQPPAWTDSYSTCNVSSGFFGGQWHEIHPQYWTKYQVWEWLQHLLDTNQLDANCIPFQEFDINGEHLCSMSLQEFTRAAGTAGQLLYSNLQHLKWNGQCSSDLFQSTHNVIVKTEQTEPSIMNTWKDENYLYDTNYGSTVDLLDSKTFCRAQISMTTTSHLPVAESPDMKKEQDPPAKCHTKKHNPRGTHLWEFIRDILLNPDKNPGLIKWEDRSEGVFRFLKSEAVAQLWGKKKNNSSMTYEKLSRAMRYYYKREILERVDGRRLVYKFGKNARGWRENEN
Put shortly:
as §1

Another experiment addresses SPI1 (Homo sapiens, UniProt P17947 1-270). The essentials:
as §1

Another experiment has as its target SPIB (Homo sapiens, UniProt Q01892 1-262). Put shortly:
as §1

The target in another experiment is T6, ELK3 (Homo sapiens, UniProt P41970 1-407).
T6 sequence: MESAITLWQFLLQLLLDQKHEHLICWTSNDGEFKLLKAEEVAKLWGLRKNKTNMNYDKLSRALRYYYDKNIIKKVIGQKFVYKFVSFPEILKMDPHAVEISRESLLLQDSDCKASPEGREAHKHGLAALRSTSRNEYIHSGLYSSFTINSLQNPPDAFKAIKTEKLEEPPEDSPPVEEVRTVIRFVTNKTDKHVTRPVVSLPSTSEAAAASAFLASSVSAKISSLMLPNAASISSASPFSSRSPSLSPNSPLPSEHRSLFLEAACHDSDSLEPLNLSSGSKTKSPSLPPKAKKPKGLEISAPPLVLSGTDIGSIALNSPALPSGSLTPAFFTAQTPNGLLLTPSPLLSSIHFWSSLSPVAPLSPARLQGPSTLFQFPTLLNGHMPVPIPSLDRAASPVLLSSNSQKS
Put shortly: as §1

Chain of SPIB (Q01892 whole entry): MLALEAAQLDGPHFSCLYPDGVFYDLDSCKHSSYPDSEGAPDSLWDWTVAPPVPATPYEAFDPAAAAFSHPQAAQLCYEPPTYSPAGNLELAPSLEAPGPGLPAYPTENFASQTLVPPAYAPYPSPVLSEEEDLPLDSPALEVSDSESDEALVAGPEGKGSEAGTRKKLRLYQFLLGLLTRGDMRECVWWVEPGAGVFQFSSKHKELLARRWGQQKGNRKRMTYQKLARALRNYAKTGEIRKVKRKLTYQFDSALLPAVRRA

With ATCTGG, the binding signal is 1.19 fold enrichment (6-mer frequency, TF over GST control) with FLI1; 1.01 fold enrichment (6-mer frequency, TF over GST control) with ELK1; 1.17 fold enrichment (6-mer frequency, TF over GST control) in the experiment with GABPA; 1.14 fold enrichment (6-mer frequency, TF over GST control) with ERG; 1.18 fold enrichment (6-mer frequency, TF over GST control) in the experiment with ELF1; 1.12 fold enrichment (6-mer frequency, TF over GST control) with EHF. Also, the binding signal in the experiment with SPI1 is 1.12 fold enrichment (6-mer frequency, TF over GST control); with SPIB, 1.14 fold enrichment (6-mer frequency, TF over GST control); in the experiment with ELK3 it was 1.09 fold enrichment (6-mer frequency, TF over GST control).
For the sequence GGCTCT, the binding signal with FLI1 was 1.15 fold enrichment (6-mer frequency, TF over GST control); in the experiment with ELK1, 1.23 fold enrichment (6-mer frequency, TF over GST control); with GABPA it was 1.23 fold enrichment (6-mer frequency, TF over GST control); with ERG it was 1.26 fold enrichment (6-mer frequency, TF over GST control); with ELF1, 1.29 fold enrichment (6-mer frequency, TF over GST control); in the experiment with EHF it was 1.27 fold enrichment (6-mer frequency, TF over GST control). For the same sequence, the binding signal with SPI1 was 1.18 fold enrichment (6-mer frequency, TF over GST control); in the experiment with SPIB, 1.26 fold enrichment (6-mer frequency, TF over GST control); with ELK3, 1.42 fold enrichment (6-mer frequency, TF over GST control).
On to CCTTCT, for which the binding signal in the experiment with FLI1 was 1.62 fold enrichment (6-mer frequency, TF over GST control); with ELK1, 1.42 fold enrichment (6-mer frequency, TF over GST control); with GABPA it was 1.6 fold enrichment (6-mer frequency, TF over GST control); with ERG, 1.54 fold enrichment (6-mer frequency, TF over GST control); in the experiment with ELF1 it was 1.63 fold enrichment (6-mer frequency, TF over GST control); with EHF, 1.67 fold enrichment (6-mer frequency, TF over GST control). The binding signal is 1.67 fold enrichment (6-mer frequency, TF over GST control) in the experiment with SPI1; 1.56 fold enrichment (6-mer frequency, TF over GST control) in the experiment with SPIB; 1.79 fold enrichment (6-mer frequency, TF over GST control) in the experiment with ELK3.
For the sequence CCGAAT, the binding signal with FLI1 was 1.23 fold enrichment (6-mer frequency, TF over GST control); with ELK1, 1.1 fold enrichment (6-mer frequency, TF over GST control); with GABPA, 1.25 fold enrichment (6-mer frequency, TF over GST control); in the experiment with ERG, 1.07 fold enrichment (6-mer frequency, TF over GST control); with ELF1 it was 1.22 fold enrichment (6-mer frequency, TF over GST control); in the experiment with EHF, 1.24 fold enrichment (6-mer frequency, TF over GST control). Moreover, the binding signal was 1.2 fold enrichment (6-mer frequency, TF over GST control) with SPI1; 1.22 fold enrichment (6-mer frequency, TF over GST control) with SPIB; 1.14 fold enrichment (6-mer frequency, TF over GST control) in the experiment with ELK3.
In the case of ACTTCT, the binding signal is 1.49 fold enrichment (6-mer frequency, TF over GST control) with FLI1; 1.53 fold enrichment (6-mer frequency, TF over GST control) with ELK1; 1.5 fold enrichment (6-mer frequency, TF over GST control) in the experiment with GABPA; 1.43 fold enrichment (6-mer frequency, TF over GST control) with ERG; 1.52 fold enrichment (6-mer frequency, TF over GST control) in the experiment with ELF1; 1.56 fold enrichment (6-mer frequency, TF over GST control) in the experiment with EHF. The binding signal is 1.62 fold enrichment (6-mer frequency, TF over GST control) in the experiment with SPI1; 1.45 fold enrichment (6-mer frequency, TF over GST control) with SPIB; 1.48 fold enrichment (6-mer frequency, TF over GST control) in the experiment with ELK3.
Take AACATT: the binding signal with FLI1 is 1.37 fold enrichment (6-mer frequency, TF over GST control); in the experiment with ELK1, 1.26 fold enrichment (6-mer frequency, TF over GST control); in the experiment with GABPA, 1.35 fold enrichment (6-mer frequency, TF over GST control); in the experiment with ERG, 1.25 fold enrichment (6-mer frequency, TF over GST control); with ELF1, 1.29 fold enrichment (6-mer frequency, TF over GST control); with EHF it was 1.33 fold enrichment (6-mer frequency, TF over GST control). In addition, the binding signal in the experiment with SPI1 is 1.17 fold enrichment (6-mer frequency, TF over GST control); in the experiment with SPIB, 1.34 fold enrichment (6-mer frequency, TF over GST control); with ELK3, 1.25 fold enrichment (6-mer frequency, TF over GST control).
For the sequence CTACGC, the binding signal in the experiment with FLI1 is 1.71 fold enrichment (6-mer frequency, TF over GST control); with ELK1, 1.59 fold enrichment (6-mer frequency, TF over GST control); with GABPA, 1.56 fold enrichment (6-mer frequency, TF over GST control); with ERG, 1.47 fold enrichment (6-mer frequency, TF over GST control); in the experiment with ELF1 it was 1.55 fold enrichment (6-mer frequency, TF over GST control); with EHF, 1.56 fold enrichment (6-mer frequency, TF over GST control). Besides, the binding signal was 1.59 fold enrichment (6-mer frequency, TF over GST control) in the experiment with SPI1; 1.6 fold enrichment (6-mer frequency, TF over GST control) with SPIB; 1.56 fold enrichment (6-mer frequency, TF over GST control) in the experiment with ELK3.
